Our source for the binding signal values is article PMC7862700, “An all-to-all approach to the identification of sequence-specific readers for epigenetic DNA modifications on cytosine”.

Assay in all cases: DAPPL (digital affinity profiling via proximity ligation, sequencing); 10 mM Tris-HCl pH 7.5, 50 mM NaCl, 1 mM DTT, 4% glycerol, room temperature, 30 min; GST-TFs on glutathione beads, 16-mer random dsDNA library, 0.1% formaldehyde crosslink after washing; high values mean tight binding
Test [1] deals with T1, FEV (Homo sapiens, UniProt Q99581 1-238).
T1 sequence: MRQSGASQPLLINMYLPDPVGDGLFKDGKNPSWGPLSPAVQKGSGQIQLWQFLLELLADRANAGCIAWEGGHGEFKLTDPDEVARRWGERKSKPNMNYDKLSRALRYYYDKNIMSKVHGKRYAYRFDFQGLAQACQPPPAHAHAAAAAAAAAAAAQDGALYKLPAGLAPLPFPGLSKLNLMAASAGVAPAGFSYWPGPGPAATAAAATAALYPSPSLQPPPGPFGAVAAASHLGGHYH
The conditions noted are these: protein: recombinant; tags: N-terminal GST; dsDNA, one strand shown. The method, boiled down: (§1)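 Each value of binding signal is a hexamer's read frequency for a factor divided by the same hexamer's frequency in the tag-only sample. Barcoded, bead-captured GST fusions of human transcription factors made in yeast were pooled with that sample and incubated with 200 nmole of a random double-stranded 16-mer DNA library in Tris/NaCl/DTT/glycerol buffer at room temperature for 30 min. Washing, 0.1% formaldehyde crosslinking, proximity ligation, PCR and Illumina NextSeq500 sequencing followed.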

Test [2] deals with ETV5 (Homo sapiens, UniProt P41161 1-510). As to conditions: protein: recombinant; tags: N-terminal GST; dsDNA, one strand shown. The method, boiled down: as §1
Chain of ETV5 (P41161 whole entry): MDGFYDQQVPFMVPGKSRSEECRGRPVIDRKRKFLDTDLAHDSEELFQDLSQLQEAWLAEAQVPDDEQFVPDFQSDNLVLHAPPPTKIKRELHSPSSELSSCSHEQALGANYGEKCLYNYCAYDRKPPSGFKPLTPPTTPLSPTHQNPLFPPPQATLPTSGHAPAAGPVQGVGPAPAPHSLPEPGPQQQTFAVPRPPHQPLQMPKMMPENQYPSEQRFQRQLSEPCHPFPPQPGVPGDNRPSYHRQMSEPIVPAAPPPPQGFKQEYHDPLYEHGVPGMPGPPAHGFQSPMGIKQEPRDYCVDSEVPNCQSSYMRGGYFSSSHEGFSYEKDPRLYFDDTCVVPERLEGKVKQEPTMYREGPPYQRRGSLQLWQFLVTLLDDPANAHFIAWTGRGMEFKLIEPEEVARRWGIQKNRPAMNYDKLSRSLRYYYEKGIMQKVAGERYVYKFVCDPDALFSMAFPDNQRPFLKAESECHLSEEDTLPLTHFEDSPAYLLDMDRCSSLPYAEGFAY
Test [3] addresses HSF1 (Homo sapiens, UniProt Q00613 1-529). As to conditions: protein: recombinant; tags: N-terminal GST; chain copies: 3; dsDNA, one strand shown. The method, boiled down:
as §1

In test [4] the target is T2, SPIC (Homo sapiens, UniProt Q8N5J4 1-248).
T2 sequence: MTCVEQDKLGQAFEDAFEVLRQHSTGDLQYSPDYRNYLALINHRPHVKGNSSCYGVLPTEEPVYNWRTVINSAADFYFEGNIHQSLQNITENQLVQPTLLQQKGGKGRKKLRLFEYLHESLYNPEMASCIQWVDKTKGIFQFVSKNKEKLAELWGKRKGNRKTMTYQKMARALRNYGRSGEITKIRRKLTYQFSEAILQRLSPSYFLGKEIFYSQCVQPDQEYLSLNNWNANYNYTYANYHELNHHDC
The conditions noted are these: protein: recombinant; tags: N-terminal GST; dsDNA, one strand shown. The method, boiled down:
as §1

In test [5] the target is ELF4 (Homo sapiens, UniProt Q99607 1-663). The conditions noted are these: protein: recombinant; tags: N-terminal GST; dsDNA, one strand shown. The method, boiled down: as §1
Chain of ELF4 (Q99607 whole entry): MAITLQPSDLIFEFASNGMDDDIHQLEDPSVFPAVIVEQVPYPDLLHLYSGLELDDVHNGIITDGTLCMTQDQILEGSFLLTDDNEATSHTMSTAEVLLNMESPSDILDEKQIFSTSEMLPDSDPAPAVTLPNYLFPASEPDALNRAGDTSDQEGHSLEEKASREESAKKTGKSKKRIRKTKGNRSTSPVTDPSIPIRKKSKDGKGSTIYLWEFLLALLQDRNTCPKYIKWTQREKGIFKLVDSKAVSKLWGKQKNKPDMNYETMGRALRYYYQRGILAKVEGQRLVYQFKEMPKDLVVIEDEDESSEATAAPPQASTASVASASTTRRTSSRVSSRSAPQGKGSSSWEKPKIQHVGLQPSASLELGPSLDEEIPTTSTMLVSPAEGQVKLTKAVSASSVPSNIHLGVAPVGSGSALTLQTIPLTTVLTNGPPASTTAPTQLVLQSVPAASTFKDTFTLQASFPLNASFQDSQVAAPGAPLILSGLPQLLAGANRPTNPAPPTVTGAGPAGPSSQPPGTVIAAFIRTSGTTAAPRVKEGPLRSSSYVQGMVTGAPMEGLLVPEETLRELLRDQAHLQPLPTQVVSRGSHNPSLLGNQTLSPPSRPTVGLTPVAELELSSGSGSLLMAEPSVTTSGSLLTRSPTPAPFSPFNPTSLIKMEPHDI
In test [6] the target is T3, ELK4 (Homo sapiens, UniProt P28324-2 1-405).
T3 sequence: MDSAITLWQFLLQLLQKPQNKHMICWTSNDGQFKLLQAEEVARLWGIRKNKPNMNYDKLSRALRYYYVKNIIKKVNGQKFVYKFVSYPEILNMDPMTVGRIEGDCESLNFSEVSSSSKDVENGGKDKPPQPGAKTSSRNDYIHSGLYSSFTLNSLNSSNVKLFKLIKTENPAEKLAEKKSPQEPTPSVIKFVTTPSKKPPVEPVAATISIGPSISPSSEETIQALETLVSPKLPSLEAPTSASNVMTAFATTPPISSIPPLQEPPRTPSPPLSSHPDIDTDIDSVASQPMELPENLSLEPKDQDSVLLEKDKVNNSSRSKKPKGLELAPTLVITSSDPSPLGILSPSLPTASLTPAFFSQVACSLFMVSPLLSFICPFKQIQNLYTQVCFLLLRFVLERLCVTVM
The conditions noted are these: protein: recombinant; tags: N-terminal GST; dsDNA, one strand shown. The method in brief: as §1

The target in test [7] is T4, ETV2 (Homo sapiens, UniProt O00321 1-342).
T4 sequence: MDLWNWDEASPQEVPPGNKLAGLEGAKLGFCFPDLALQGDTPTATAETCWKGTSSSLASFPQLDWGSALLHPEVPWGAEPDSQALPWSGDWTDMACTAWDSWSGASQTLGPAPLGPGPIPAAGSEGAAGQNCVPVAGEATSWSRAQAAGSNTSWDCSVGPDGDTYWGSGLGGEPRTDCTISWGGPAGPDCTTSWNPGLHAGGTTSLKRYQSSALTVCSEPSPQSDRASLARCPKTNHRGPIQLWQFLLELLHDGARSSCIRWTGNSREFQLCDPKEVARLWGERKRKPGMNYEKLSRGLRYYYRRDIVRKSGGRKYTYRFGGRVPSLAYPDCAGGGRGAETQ
As to conditions: protein: recombinant; tags: N-terminal GST; dsDNA, one strand shown. The method in brief: as §1

The target of test [8] is T5, ELF3 (Homo sapiens, UniProt P78545 1-371).
T5 sequence: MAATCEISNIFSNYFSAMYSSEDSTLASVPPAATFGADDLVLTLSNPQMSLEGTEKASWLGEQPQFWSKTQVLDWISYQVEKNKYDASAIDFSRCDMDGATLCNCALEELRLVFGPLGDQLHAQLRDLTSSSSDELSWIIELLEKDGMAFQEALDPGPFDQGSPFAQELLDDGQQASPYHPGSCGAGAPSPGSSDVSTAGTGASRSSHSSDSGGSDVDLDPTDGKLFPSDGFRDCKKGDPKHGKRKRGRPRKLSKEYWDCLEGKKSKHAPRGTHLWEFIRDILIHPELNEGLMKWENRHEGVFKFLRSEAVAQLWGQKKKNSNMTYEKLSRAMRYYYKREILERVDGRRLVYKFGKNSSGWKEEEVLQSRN
As to conditions: protein: recombinant; tags: N-terminal GST; dsDNA, one strand shown. The method, boiled down: as §1

For test [9], the target named is CRX (Homo sapiens, UniProt O43186 1-299). The conditions noted are these: protein: recombinant; tags: N-terminal GST; dsDNA, one strand shown. The method in brief: as §1
Chain of CRX (O43186 whole entry): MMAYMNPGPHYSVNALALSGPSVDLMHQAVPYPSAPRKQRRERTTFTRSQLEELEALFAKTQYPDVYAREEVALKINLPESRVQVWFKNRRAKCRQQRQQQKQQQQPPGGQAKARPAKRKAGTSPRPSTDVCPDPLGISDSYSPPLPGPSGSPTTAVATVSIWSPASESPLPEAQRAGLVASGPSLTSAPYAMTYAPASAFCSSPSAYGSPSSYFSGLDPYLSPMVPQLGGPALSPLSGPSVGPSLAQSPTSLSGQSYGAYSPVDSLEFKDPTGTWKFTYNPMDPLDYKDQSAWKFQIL
Test [10] has as its target ETV1 (Homo sapiens, UniProt P50549 1-477). As to conditions: protein: recombinant; tags: N-terminal GST; dsDNA, one strand shown. The method in brief: as §1
Test [11] deals with T6, ERF (Homo sapiens, UniProt P50548 1-548).
T6 sequence: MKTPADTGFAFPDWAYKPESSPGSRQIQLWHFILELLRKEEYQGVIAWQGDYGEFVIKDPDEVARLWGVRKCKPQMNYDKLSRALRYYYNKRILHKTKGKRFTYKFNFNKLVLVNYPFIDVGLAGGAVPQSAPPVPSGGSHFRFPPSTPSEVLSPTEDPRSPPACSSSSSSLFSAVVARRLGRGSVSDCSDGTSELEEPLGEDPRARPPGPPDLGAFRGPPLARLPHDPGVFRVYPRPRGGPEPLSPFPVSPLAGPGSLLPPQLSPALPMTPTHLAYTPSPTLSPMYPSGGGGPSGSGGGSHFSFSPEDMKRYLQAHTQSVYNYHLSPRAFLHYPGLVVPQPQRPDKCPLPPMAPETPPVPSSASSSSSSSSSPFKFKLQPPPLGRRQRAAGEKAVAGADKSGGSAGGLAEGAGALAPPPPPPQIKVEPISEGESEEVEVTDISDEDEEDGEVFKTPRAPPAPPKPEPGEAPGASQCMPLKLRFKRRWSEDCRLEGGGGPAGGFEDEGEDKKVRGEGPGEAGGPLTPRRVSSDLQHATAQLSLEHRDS
The conditions noted are these: protein: recombinant; tags: N-terminal GST; dsDNA, one strand shown. The method, boiled down: as §1

For test [12], the target named is T7, ETV3L (Homo sapiens, UniProt Q6ZN32 1-361).
T7 sequence: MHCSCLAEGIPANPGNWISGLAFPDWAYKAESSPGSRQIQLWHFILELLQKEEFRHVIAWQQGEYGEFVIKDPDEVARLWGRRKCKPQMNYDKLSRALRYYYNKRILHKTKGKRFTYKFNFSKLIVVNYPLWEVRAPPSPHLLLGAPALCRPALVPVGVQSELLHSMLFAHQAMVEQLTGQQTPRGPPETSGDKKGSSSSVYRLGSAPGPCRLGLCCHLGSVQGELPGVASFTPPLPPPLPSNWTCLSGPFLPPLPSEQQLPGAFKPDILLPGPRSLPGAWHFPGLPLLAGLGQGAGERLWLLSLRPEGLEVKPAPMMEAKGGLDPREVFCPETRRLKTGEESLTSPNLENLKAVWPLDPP
As to conditions: protein: recombinant; tags: N-terminal GST; dsDNA, one strand shown. The method, boiled down:
as §1

In test [13] the target is T8, ETS2 (Homo sapiens, UniProt P15036 1-469).
T8 sequence: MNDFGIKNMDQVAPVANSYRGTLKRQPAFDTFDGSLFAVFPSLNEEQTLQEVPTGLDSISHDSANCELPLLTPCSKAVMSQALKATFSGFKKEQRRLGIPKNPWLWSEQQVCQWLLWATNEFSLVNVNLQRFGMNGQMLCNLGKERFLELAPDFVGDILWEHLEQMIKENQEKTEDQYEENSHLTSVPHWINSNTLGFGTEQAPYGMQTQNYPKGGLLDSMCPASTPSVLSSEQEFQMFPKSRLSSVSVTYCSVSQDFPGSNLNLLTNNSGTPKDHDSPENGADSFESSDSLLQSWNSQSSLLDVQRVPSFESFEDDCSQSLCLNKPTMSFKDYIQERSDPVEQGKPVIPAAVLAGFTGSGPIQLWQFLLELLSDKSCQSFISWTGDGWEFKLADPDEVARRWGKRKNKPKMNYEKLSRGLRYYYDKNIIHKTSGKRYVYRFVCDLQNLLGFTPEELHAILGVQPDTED
As to conditions: protein: recombinant; tags: N-terminal GST; dsDNA, one strand shown. The method, boiled down: as §1

Test [14] concerns the target T9, SPDEF (Homo sapiens, UniProt O95238 1-335).
T9 sequence: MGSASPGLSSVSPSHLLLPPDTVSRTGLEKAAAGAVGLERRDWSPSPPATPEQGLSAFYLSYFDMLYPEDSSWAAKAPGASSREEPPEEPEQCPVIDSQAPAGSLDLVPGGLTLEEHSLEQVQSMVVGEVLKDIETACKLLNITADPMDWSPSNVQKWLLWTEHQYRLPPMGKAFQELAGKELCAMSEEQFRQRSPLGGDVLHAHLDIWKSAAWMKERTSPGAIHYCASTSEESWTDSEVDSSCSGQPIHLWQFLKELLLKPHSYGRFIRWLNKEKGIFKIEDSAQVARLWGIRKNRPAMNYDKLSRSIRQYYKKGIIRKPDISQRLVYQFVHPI
The conditions noted are these: protein: recombinant; tags: N-terminal GST; dsDNA, one strand shown. The method in brief:
as §1

Test [15] concerns the target T10, ETV7 (Homo sapiens, UniProt Q9Y603 1-341).
T10 sequence: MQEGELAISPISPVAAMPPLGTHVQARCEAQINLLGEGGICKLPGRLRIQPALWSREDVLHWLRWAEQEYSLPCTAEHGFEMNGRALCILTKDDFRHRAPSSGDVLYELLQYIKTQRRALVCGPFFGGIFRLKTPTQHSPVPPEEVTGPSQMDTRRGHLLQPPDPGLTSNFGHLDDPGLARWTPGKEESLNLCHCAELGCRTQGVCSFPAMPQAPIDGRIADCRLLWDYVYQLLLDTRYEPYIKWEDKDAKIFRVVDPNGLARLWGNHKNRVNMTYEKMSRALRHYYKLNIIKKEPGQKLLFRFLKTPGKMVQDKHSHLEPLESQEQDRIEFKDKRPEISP
The conditions noted are these: protein: recombinant; tags: N-terminal GST; dsDNA, one strand shown. The method in brief: as §1

The target of test [16] is T11, ELF5 (Homo sapiens, UniProt Q9UKW6-2 1-255).
T11 sequence: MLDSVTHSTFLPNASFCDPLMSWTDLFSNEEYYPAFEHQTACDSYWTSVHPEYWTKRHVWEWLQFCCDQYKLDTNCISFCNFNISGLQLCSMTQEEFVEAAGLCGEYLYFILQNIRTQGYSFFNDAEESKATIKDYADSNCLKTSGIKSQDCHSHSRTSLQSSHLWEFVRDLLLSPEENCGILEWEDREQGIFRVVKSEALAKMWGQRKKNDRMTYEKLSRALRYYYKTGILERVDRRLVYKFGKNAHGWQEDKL
As to conditions: protein: recombinant; tags: N-terminal GST; dsDNA, one strand shown. The method in brief: as §1

For test [17], the target named is T12, ETV3 (Homo sapiens, UniProt P41162-2 1-143).
T12 sequence: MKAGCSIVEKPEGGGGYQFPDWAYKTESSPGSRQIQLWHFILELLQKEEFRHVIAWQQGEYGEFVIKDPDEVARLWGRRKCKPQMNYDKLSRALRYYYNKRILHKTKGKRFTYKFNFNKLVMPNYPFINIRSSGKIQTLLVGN
As to conditions: protein: recombinant; tags: N-terminal GST; dsDNA, one strand shown. The method in brief:
as §1

For test [18], the target named is ETV6 (Homo sapiens, UniProt P41212 1-452). As to conditions: protein: recombinant; tags: N-terminal GST; dsDNA, one strand shown. The method in brief: as §1
Chain of ETV6 (P41212 whole entry): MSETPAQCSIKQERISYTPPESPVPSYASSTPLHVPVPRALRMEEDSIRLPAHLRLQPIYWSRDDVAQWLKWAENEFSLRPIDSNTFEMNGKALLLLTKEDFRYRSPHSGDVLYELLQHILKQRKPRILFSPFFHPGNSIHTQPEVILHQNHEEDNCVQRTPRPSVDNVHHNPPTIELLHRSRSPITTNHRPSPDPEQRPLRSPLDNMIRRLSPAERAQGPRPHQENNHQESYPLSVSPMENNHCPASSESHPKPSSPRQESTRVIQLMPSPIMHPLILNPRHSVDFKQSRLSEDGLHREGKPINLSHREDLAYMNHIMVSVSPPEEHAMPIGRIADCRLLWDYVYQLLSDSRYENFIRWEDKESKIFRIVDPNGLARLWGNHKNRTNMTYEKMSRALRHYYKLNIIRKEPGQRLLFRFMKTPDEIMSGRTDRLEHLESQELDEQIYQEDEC

Chain of ETV1 (P50549 whole entry): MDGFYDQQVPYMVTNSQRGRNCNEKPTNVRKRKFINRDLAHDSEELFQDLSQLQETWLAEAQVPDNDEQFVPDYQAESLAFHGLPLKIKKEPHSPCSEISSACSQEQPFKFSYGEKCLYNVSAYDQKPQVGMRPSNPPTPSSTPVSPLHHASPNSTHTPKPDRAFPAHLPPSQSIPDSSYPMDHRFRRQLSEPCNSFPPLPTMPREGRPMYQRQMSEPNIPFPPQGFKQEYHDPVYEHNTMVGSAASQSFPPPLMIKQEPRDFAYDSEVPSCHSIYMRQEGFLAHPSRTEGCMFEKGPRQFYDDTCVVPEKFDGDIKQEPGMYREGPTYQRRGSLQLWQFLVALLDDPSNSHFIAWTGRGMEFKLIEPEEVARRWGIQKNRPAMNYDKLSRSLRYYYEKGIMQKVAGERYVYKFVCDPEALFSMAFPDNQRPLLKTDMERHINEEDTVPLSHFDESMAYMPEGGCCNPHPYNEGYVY
Chain of HSF1 (Q00613 whole entry): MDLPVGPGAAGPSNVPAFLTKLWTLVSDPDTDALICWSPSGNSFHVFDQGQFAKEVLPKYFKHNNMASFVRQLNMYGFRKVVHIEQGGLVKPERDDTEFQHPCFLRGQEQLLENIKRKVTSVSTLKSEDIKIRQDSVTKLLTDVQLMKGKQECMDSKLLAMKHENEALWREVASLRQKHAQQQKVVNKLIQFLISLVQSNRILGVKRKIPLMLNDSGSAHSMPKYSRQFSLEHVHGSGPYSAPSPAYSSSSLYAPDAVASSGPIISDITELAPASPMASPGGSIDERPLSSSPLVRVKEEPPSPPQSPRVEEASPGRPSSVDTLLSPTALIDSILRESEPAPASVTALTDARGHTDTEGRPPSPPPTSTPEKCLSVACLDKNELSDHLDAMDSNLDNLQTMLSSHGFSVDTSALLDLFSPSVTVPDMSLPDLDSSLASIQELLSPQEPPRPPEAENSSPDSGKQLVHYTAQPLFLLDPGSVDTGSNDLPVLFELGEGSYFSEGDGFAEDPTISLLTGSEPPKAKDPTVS

Take TTCCGG: the binding signal is 8.68 fold enrichment (6-mer frequency, TF over GST control) in test [1]; 6.4 fold enrichment (6-mer frequency, TF over GST control) in test [2]; 1.93 fold enrichment (6-mer frequency, TF over GST control) in test [3]; 5.6 fold enrichment (6-mer frequency, TF over GST control) in test [4]; 5.4 fold enrichment (6-mer frequency, TF over GST control) in test [5]; 4.67 fold enrichment (6-mer frequency, TF over GST control) in test [6]. Also, the binding signal in test [7] is 5.78 fold enrichment (6-mer frequency, TF over GST control); in [8] it was 5.14 fold enrichment (6-mer frequency, TF over GST control); in test [9], 1.33 fold enrichment (6-mer frequency, TF over GST control); in test [10], 6.12 fold enrichment (6-mer frequency, TF over GST control); in test [11] it was 4.81 fold enrichment (6-mer frequency, TF over GST control); in test [12], 5.36 fold enrichment (6-mer frequency, TF over GST control). For the same sequence, the binding signal in test [13] is 6 fold enrichment (6-mer frequency, TF over GST control); in [14] it was 6.57 fold enrichment (6-mer frequency, TF over GST control); in [15], 5.39 fold enrichment (6-mer frequency, TF over GST control); in [16], 8.59 fold enrichment (6-mer frequency, TF over GST control); in test [17] it was 6.28 fold enrichment (6-mer frequency, TF over GST control); in [18], 6.93 fold enrichment (6-mer frequency, TF over GST control).
